# From PubChem BioAssay AID1159580 (chemical genetic matrix, 2015)
# Values joined by “and” are separate entries in the source; they are usually repeats but may differ in a detail not shown here. Equal entries are not always repeated. About 2,000 (36%) of roughly 5,500 compounds were called active. Inconclusive results (about 18%) are left out. No stated cut-off is given here; in the data, active means normalized growth mostly below about 0.91 (no sharp cut-off); inconclusive means no clear call, values can overlap the other calls; inactive means mostly above about 0.92. This is one part of the list. A structure can be active in one record and inactive in another.
# Assay: chemical genetic growth profiling, strain panel (AID 1159580);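 further: tested at 20 µM; growth read once vehicle control cultures reached saturation at 30 °C; 1 = growth at the plate median or of vehicle wells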
# Settings: S. cerevisiae deletion strains, growth OD
smiles,measurement,setting,value
NCCOB(c1ccccc1)c1ccccc1,normalized growth,"locus YAL021C, strain ccr4, stronger effect = lower value",0.936 (inactive) and 0.969 (inactive)
same,normalized growth,"locus YAL026C, strain drs2, stronger effect = lower value",0.153 (active) and 0.218 (active)
same,normalized growth,"locus YAL030W, strain snc1, stronger effect = lower value",0.892 (active) and 0.987 (inactive)
same,normalized growth,"locus YBL061C, strain skt5, stronger effect = lower value",0.578 (active) and 0.786 (active)
same,normalized growth,"locus YBR009C, strain hhf1, stronger effect = lower value",0.758 (active) and 0.788 (active)
same,normalized growth,"locus YBR023C, strain chs3, stronger effect = lower value",0.925 (inactive) and 0.92 (inactive)
same,normalized growth,"locus YBR171W, strain sec66, stronger effect = lower value",0.968 (inactive) and 0.998 (inactive)
same,normalized growth,"locus YBR231C, strain swc5, stronger effect = lower value",1.03 (inactive) and 1 (inactive)
same,normalized growth,"locus YBR279W, strain paf1, stronger effect = lower value",0.46 (active) and 0.808 (active)
same,normalized growth,"locus YCL011C, strain gbp2, stronger effect = lower value",0.879 (active) and 0.913 (inactive)
same,normalized growth,"locus YCL016C, strain dcc1, stronger effect = lower value",1.01 (inactive) and 0.977 (inactive)
same,normalized growth,"locus YCL061C, strain MRC1, stronger effect = lower value",0.827 (active) and 0.759 (active)
same,normalized growth,"locus YCL069W, strain vba3, stronger effect = lower value",0.437 (active) and 0.312 (active)
same,normalized growth,"locus YCR088W, strain abp1, stronger effect = lower value",0.604 (active) and 0.524 (active)
same,normalized growth,"locus YDL005C, strain med2, stronger effect = lower value",1 (inactive) and 1.03 (inactive)
same,normalized growth,"locus YDL040C, strain nat1, stronger effect = lower value",1.01 (inactive) and 1.02 (inactive)
same,normalized growth,"locus YDR001C, strain nth1, stronger effect = lower value",0.651 (active) and 0.789 (active)
same,normalized growth,"locus YDR069C, strain doa4, stronger effect = lower value",1.02 (inactive) and 1.01 (inactive)
same,normalized growth,"locus YDR137W, strain rgp1, stronger effect = lower value",0.997 (inactive) and 0.987 (inactive)
same,normalized growth,"locus YDR159W, strain sac3, stronger effect = lower value",1.03 (inactive) and 1.06 (inactive)
same,normalized growth,"locus YDR195W, strain ref2",1.11 (inactive) and 1.07 (inactive)
same,normalized growth,"locus YDR297W, strain sur2, stronger effect = lower value",1.01 (inactive) and 0.979 (inactive)
same,normalized growth,"locus YDR334W, strain swr1, stronger effect = lower value",0.472 (active) and 0.793 (active)
same,normalized growth,"locus YDR335W, strain msn5, stronger effect = lower value",1 (inactive) and 0.991 (inactive)
same,normalized growth,"locus YDR392W, strain spt3, stronger effect = lower value",0.423 (active) and 0.451 (active)
same,normalized growth,"locus YEL003W, strain gim4, stronger effect = lower value",1.02 (inactive) and 0.999 (inactive)
same,normalized growth,"locus YEL037C, strain rad23, stronger effect = lower value",1.01 (inactive)
same,normalized growth,"locus YEL061C, strain CIN8 (second series), stronger effect = lower value",1.01 (inactive)
same,normalized growth,"locus YER015W, strain faa2, stronger effect = lower value",0.528 (active) and 0.733 (active)
same,normalized growth,"locus YER016W, strain bim1, stronger effect = lower value",1.02 (inactive)
same,normalized growth,"locus YER111C, strain swi4, stronger effect = lower value",1.02 (inactive) and 1.01 (inactive)
same,normalized growth,"locus YER155C, strain BEM2 (second series), stronger effect = lower value",0.815 (active) and 0.926 (inactive)
same,normalized growth,"locus YFR010W, strain ubp6, stronger effect = lower value",0.351 (active) and 0.387 (active)
same,normalized growth,"locus YGL167C, strain pmr1, stronger effect = lower value",1.04 (inactive) and 1.05 (inactive)
same,normalized growth,"locus YGL173C, strain kem1, stronger effect = lower value",0.927 (inactive) and 0.93 (inactive)
same,normalized growth,"locus YGL227W, strain vid30, stronger effect = lower value",0.602 (active) and 0.427 (active)
same,normalized growth,"locus YGL240W, strain doc1, stronger effect = lower value",0.822 (active) and 0.865 (active)
same,normalized growth,"locus YGL253W, strain hxk2, stronger effect = lower value",0.468 (active) and 0.384 (active)
same,normalized growth,"locus YHR013C, strain ard1, stronger effect = lower value",0.432 (active) and 0.49 (active)
same,normalized growth,"locus YHR027C, strain rpn1, stronger effect = lower value",0.799 (active) and 0.766 (active)
same,normalized growth,"locus YHR030C, strain SLT2, stronger effect = lower value",0.106 (active)
same,normalized growth,"locus YHR079C, strain IRE1, stronger effect = lower value",0.11 (active)
same,normalized growth,"locus YHR142W, strain chs7, stronger effect = lower value",0.882 (inactive) and 0.977 (inactive)
same,normalized growth,"locus YJL092W, strain hpr5, stronger effect = lower value",0.334 (active) and 0.399 (active)
same,normalized growth,"locus YJL095W, strain BCK1 (second series), stronger effect = lower value",0.887 (active) and 0.923 (inactive)
same,normalized growth,"locus YJL095W, strain BCK1, stronger effect = lower value",0.106 (active)
same,normalized growth,"locus YJL115W, strain asf1, stronger effect = lower value",0.85 (active) and 0.877 (active)
same,normalized growth,"locus YJL129C, strain trk1, stronger effect = lower value",0.965 (inactive) and 0.979 (inactive)
same,normalized growth,"locus YJL154C, strain vps35, stronger effect = lower value",0.454 (active) and 0.657 (active)
same,normalized growth,"locus YJL164C, strain tpk1, stronger effect = lower value",0.824 (active) and 0.786 (active)
same,normalized growth,"locus YJL166W, strain qcr8, stronger effect = lower value",0.841 (active) and 0.839 (active)
same,normalized growth,"locus YJL187C, strain SWE1, stronger effect = lower value",0.798 (active)
same,normalized growth,"locus YJR066W, strain TOR1, stronger effect = lower value",0.00283 (active)
same,normalized growth,"locus YKL160W, strain elf1, stronger effect = lower value",0.717 (active) and 0.751 (active)
same,normalized growth,"locus YKR026C, strain gcn3, stronger effect = lower value",0.381 (active) and 0.353 (active)
same,normalized growth,"locus YKR091W, strain srl3, stronger effect = lower value",0.357 (active) and 0.316 (active)
same,normalized growth,"locus YLL001W, strain dnm1, stronger effect = lower value",0.995 (inactive) and 0.946 (inactive)
same,normalized growth,"locus YLL026W, stronger effect = lower value",0.836 (active) and 0.998 (inactive)
same,normalized growth,"locus YLL041C, strain sdh2, stronger effect = lower value",0.868 (active) and 0.944 (inactive)
same,normalized growth,"locus YLR027C, strain aat2, stronger effect = lower value",0.694 (active) and 0.939 (inactive)
same,normalized growth,"locus YLR113W, strain HOG1, stronger effect = lower value",0.141 (active)
same,normalized growth,"locus YLR221C, strain rsa3, stronger effect = lower value",0.372 (active) and 0.709 (active)
same,normalized growth,"locus YLR258W, strain gsy2, stronger effect = lower value",0.578 (active) and 0.778 (active)
same,normalized growth,"locus YLR262C, strain YPT6 (second series), stronger effect = lower value",0.923 (inactive) and 0.845 (active)
same,normalized growth,"locus YLR320W, strain mms22, stronger effect = lower value",0.973 (inactive) and 1 (inactive)
same,normalized growth,"locus YLR342W, strain FKS1, stronger effect = lower value",0.841 (active) and 0.823 (active)
same,normalized growth,"locus YLR357W, strain rsc2, stronger effect = lower value",0.629 (active)
same,normalized growth,"locus YLR370C, strain arc18, stronger effect = lower value",0.44 (active) and 0.485 (active)
same,normalized growth,"locus YLR384C, strain iki3, stronger effect = lower value",1.02 (inactive)
same,normalized growth,"locus YML120C, strain ndi1, stronger effect = lower value",0.961 (inactive) and 0.993 (inactive)
same,normalized growth,"locus YMR058W, strain fet3, stronger effect = lower value",0.167 (active) and 0.157 (active)
same,normalized growth,"locus YMR125W, strain sto1, stronger effect = lower value",0.759 (active) and 0.824 (active)
same,normalized growth,"locus YMR129W, stronger effect = lower value",0.507 (active) and 0.306 (active)
same,normalized growth,"locus YMR205C, strain PFK2, stronger effect = lower value",0.937 (inactive) and 0.943 (inactive)
same,normalized growth,"locus YMR231W, strain pep5, stronger effect = lower value",0.247 (active) and 0.309 (active)
same,normalized growth,"locus YNL071W, strain lat1, stronger effect = lower value",0.248 (active) and 0.315 (active)
same,normalized growth,"locus YNL183C, strain NPR1, stronger effect = lower value",0.000102 (active)
same,normalized growth,"locus YNL209W, strain ssb2, stronger effect = lower value",0.699 (active) and 0.694 (active)
same,normalized growth,"locus YNL248C, strain rpa49, stronger effect = lower value",0.693 (active) and 0.758 (active)
same,normalized growth,"locus YNL322C, strain KRE1 (second series), stronger effect = lower value",1.04 (inactive) and 1.03 (inactive)
same,normalized growth,"locus YNR049C, strain mso1, stronger effect = lower value",0.585 (active) and 0.756 (active)
same,normalized growth,"locus YOR001W, strain rrp6, stronger effect = lower value",0.947 (inactive) and 1 (inactive)
same,normalized growth,"locus YOR070C, strain gyp1, stronger effect = lower value",0.657 (active) and 0.767 (active)
same,normalized growth,"locus YOR080W, strain dia2, stronger effect = lower value",1.02 (inactive)
same,normalized growth,"locus YOR083W, strain WHI5, stronger effect = lower value",0.202 (active) and 0.184 (active)
same,normalized growth,"locus YOR106W, strain vam3, stronger effect = lower value",0.688 (active) and 0.741 (active)
same,normalized growth,"locus YOR231W, strain MKK1, stronger effect = lower value",0.0985 (active)
same,normalized growth,"locus YOR265W, strain rbl2, stronger effect = lower value",0.79 (active) and 0.861 (active)
same,normalized growth,"locus YOR270C, strain vph1, stronger effect = lower value",0.934 (inactive) and 0.992 (inactive)
same,normalized growth,"locus YOR290C, strain snf2, stronger effect = lower value",0.895 (inactive) and 0.926 (inactive)
same,normalized growth,"locus YPL051W, strain arl3, stronger effect = lower value",0.622 (active) and 0.599 (active)
same,normalized growth,"locus YPL078C, strain atp4, stronger effect = lower value",0.967 (inactive) and 0.972 (inactive)
same,normalized growth,"locus YPL106C, strain sse1, stronger effect = lower value",0.891 (inactive) and 0.792 (active)
same,normalized growth,"locus YPL240C, strain hsp82, stronger effect = lower value",1.02 (inactive) and 0.932 (inactive)
same,normalized growth,"locus YPL256C, strain CLN2, stronger effect = lower value",0.118 (active)
